Reference: ChEMBL document CHEMBL4513216, “Probing the Open Global Health Chemical Diversity Library for Multistage-Active Starting Points for Next-Generation Antimalarials” (ACS Infect Dis, 2020)
Among all 69,000 compounds or so, about 8,600 (12%) showed an effect of 50% or more. This excerpt belongs to a sample that is enriched for strong results.

What follows are compounds tested on Plasmodium berghei (assay: Screen against P. berghei liver stage (PbLuc), transformed with Luciferase, at 10uM). Conditions: tested at 10 uM.
Format: functional, HepG2

Compound	INHIBITION [%]
COCc1ccc(C(=O)NCCCNc2ccc(C(F)(F)F)cn2)cc1	24.15
O=C1CN(Cc2cn(C3CCN(C4CSCCSC4)CC3)nn2)CCN1	65.6
CCc1nc(CN(C(C)=O)C2CCN(CCc3ccccc3)C2)no1 (stereo not drawn)	19.4
COc1ccc([C@@H]2NC(=O)N[C@H]3OCCC[C@H]32)cc1	42.1
CC(C)C(NC(=O)C1CCCC1)c1cc(O)nc(-c2cccnc2)n1 (stereo not drawn)	28.925
COC(=O)NCC(=O)NC1(C)CCc2ccccc2C1 (stereo not drawn)	7.3
COc1ccc2[nH]cc(C(=O)N3C[C@@H](O)[C@H](NS(C)(=O)=O)C3)c2c1	14.6
CC(=O)N1CC(=O)N(c2cnn(C)c2)CC12CCN(Cc1ccsc1)C2 (stereo not drawn)	23.5
c1ccc2c(c1)ccn2CCCNC1CCOC2(CCOCC2)C1 (stereo not drawn)	-27.5
COCCCNC(=O)c1ccccc1-n1cc(CN(C)C)cn1	20.8
CCOc1ccc(NC(C)=O)cc1S(=O)(=O)Nc1cc(C)on1	54.2
O=C1CCC(C(=O)Nc2cnn(-c3ccccc3Br)c2)N1 (stereo not drawn)	47
CNS(=O)(=O)c1ccc(CNC(=O)N2CCOC(C)C2)cc1 (stereo not drawn)	50
COc1cccc2c1OCC(C(=O)NCCc1nc3c(s1)CCC3)C2 (stereo not drawn)	40.6
O=C(CSc1ccc2c(c1)OCCO2)NS(=O)(=O)c1ccccc1F	68.2
COc1ccc(CNCc2ccnc(N3CCOCC3)c2)cc1OC	27.1
CC1Cc2cc(-c3cncn3CC(=O)NC(C)(C)C)ccc2N1C (stereo not drawn)	52
CC(C)[C@H]1CN(C2Cc3ccccc3C2)C[C@@H]1NS(C)(=O)=O	55
CC(C)c1ncc2c(n1)CN(Cc1nc(-c3cccnc3)no1)CC2	33.7
c1ccc2sc(N3CCOC(Cn4cccn4)C3)nc2c1 (stereo not drawn)	26.3
CN(C)[C@@H]1CCN(C(=O)NC2CCCC2)[C@H]1Cc1ccncc1	23.3
CNc1nc2c(c(C(=O)N3CCCC3)n1)CN(C(=O)CCSC)CC2	-36.6
CC(=O)c1cccc(NC(=O)CCn2nc(-c3cccs3)oc2=O)c1	29.2
CCN(Cc1cn(CC2CCNCC2)nn1)CC1CCCO1 (stereo not drawn)	-16.3
Cc1cc(N2CCC(O)CC2)nc(C2CCCN2C)n1 (stereo not drawn)	9.6
c1ccc(CN2CCO[C@H]3[C@H](OCCN4CCCC4)CC[C@@H]32)nc1	26.8
CN(C)c1nc2c(c(N3CCC(O)CC3)n1)CN(CC1CCNC1)CC2 (stereo not drawn)	18.5

Compound	INHIBITION [%]
C[C@@H]1C(=O)NC[C@H]2CN(Cc3ccc4c(c3)OCO4)C[C@H]21	30.9
Cc1ccccc1C(C)NC(=O)CSCC#N (stereo not drawn)	31.9
Cc1ccccc1-c1noc(CN2CCc3nn(C)c(=O)cc3C2)n1	7.08
Cc1cc(N2CCCN(C(=O)CSCC3CC3)CC2)ccn1	37.6
Cn1cc(N2CC3(CCN(CC4CC4)C3)CC2=O)cn1 (stereo not drawn)	15.3
CCC(CC)(CNC(=O)OC(C)(C)C)NC(=O)C1CCCO1 (stereo not drawn)	56.6
CCS(=O)(=O)N1C[C@@H](O)[C@H](N(C)Cc2ccc(F)cc2)C1	11.94
O=C(C1=CCCC1)N1CCC[C@]2(C[C@@H](Oc3ncccc3F)CO2)C1	23.5
CCOCCOc1ccc(S(=O)(=O)N2CCc3c(nc[nH]c3=O)C2)cc1	5.05
COC(=O)C(NC(=O)CCOC(C)C)c1cc(F)ccc1F (stereo not drawn)	-19.9
Cc1cc(C)n(CC2CCCN2C(=O)c2ccc3c(c2)OCCO3)n1 (stereo not drawn)	15.2
O=C(O)c1ccnc2c(Br)cccc12	9.32
NCCN1C(=O)CC[C@H]2CN(Cc3ccc4occc4c3)CC[C@H]21	30.3
Cc1nn(C)c(C)c1-c1cnc(CC2CCNCC2)cn1	21.1
CN(C)CCN(C)c1ccc(-c2nc(COc3ccccc3)no2)cn1	41.3
CCOc1ccc(C(=O)NC2CC2)cc1C	57
c1cncc(-c2nnn3c2COCC(CNCC2CCOCC2)C3)c1 (stereo not drawn)	41.6
Cn1nc(CNC(=O)c2ccc3c(c2)OCO3)c2c1CCOC2	40.8
Cc1cc(NCCN2CCNC2=O)nc2cc3c(cc12)CCC3	59.5
Cn1nc(CNC(=O)C2CCC2)cc1C1CC1	-34.5
CCn1c(CC2CCN(S(=O)(=O)N3CCCCC3)CC2)nn(C)c1=O	0.546
CC(NC(=O)CCn1cccn1)c1cccs1 (stereo not drawn)	61.5
CCc1nccn1-c1nccnc1C1CCN(C(=O)COC)CC1	67.7
COCc1ccccc1C(=O)NS(=O)(=O)c1ccc2c(c1)CCC(=O)N2	25.5
CN(C)c1nc2c(c(N3CCC(O)CC3)n1)CN(CC1CCOC1)CC2 (stereo not drawn)	60.1
CCc1nc(CN2CCOC(CNc3cccnn3)C2)cs1 (stereo not drawn)	41.5
